BAZ2B inh: qHTS Assay for Inhibitors of BAZ2B. Potency, µM (series often up to 114 µM), without a hit: at the highest dose activity change, negative = inhibition, hits mostly inhibitors. 4.4% of 360,000 active. AlphaScreen BAZ2B-H3K14Ac peptide displacement. Bromodomain adjacent to zinc finger domain protein 2B (Homo sapiens), Q9UIF8; also: potency is read from the fitted curve at half-maximal effect; % is scaled to controls: 0 for no effect and ±100 for the full control effect; nearly all actives have a fitted effect of over 60% in size
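AlphaScreen displacement of biotin-H3(5-23)K14Ac peptide (50 nM final) from BAZ2B (50 nM final) in PBS pH 7.4, 0.01% Tween-20; complex preformed 30 min RT, then compounds (top 110 uM) 30 min RT, beads 20 min dark.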
HP1b binding inh: HTS for Inhibitors of HP1-beta Chromodomain Interactions with Methylated Histone Tails; 0.56% of 390,000 active; AID 540317, 2011; Potency, µM (series often up to 114 µM), without a hit: top-dose activity change, negative = inhibition, actives largely listed as inhibitors; AlphaScreen HP1-beta / biotin-H3K9me3 peptide binding; Chromobox protein homolog 1 (Homo sapiens), P83916; also: potency is read from the fitted curve at half-maximal effect; nearly all actives have a fitted effect of over 70% in size
Target sequence (P83916 whole entry, looked up): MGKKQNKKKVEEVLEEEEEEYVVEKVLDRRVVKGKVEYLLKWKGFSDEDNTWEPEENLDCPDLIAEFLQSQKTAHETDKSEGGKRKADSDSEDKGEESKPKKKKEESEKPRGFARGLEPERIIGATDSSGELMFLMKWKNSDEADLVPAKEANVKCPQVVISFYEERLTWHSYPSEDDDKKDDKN
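HP1-beta protein (50 nM final) preincubated 30 min at room temperature with biotinylated H3(1-18)K9me3 peptide (50 nM) in PBS pH 7.4, 0.01% Tween-20, then compound added for 30 min. AlphaScreen streptavidin donor/nickel chelate acceptor beads (10 ug/mL final), 30 min dark, luminescence read.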
Six1-Eya2 inh: qHTS Assay for Inhibitors of the Six1/Eya2 Interaction; Homeobox protein SIX1 (Homo sapiens) + Protein phosphatase EYA2 (Homo sapiens), …; AlphaScreen GST-Six1/His-Eya2 binding, biochemical; stronger effect = lower value; activity change, % (concentration not given with the values); 0.56% of 360,000 active; AID 651725, 2012; in the data active = activity change below about -65%; inconclusive = mostly about -30% to -63%; also: % is scaled to controls: 0 for no effect and ±100 for the full control effect
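Six1/Eya2 binding was read as AlphaScreen signal after compounds were pinned into GST-Six1 plus His-tagged Eya2 (5X stock 250/500 nM) in pH 8.0 Tris/NaCl/TCEP buffer, beads added, then incubated 1 h, 37 C, dark.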
CtBP-E1A inh: qHTS Assay for Inhibitors of the CtBP/E1A Interaction | CtBP / adenovirus E1A interaction (AlphaScreen) | 0.49% of 340,000 active | AlphaScreen GST-E1A/His-CtBP binding, 1536-well; stronger effect = lower value | activity change, % (test concentration not listed); in the data active = activity change below about -65%; inconclusive = mostly about -30% to -63%; also: % is scaled to controls: 0 for no effect and ±100 for the full control effect
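In 5 uL wells, 23 nL compound meets equimolar GST-E1A and His-CtBP (5X stock 125 nM each) for 2 h, 37 °C. Beads (5X, 50 ug/mL) then 1 h, 37 °C, dark.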
G9a block: qHTS Assay for Inhibitors of Histone Lysine Methyltransferase G9a; Histone-lysine N-methyltransferase EHMT2 (Homo sapiens), Q96KQ7; Potency, µM (titrated, usually from 102 µM), for inactives: at the highest dose activity, negative = inhibition, usual class: inhibitors; 8.8% of 350,000 active; G9a H3K9 monomethylation, AlphaScreen, 2 h; also: potency is read from the fitted curve at half-maximal effect; % is scaled to controls: 0 for no effect and ±100 for the full control effect; nearly all actives have a fitted effect of over 75% in size
Target sequence (Q96KQ7 913-1193 limits assumed): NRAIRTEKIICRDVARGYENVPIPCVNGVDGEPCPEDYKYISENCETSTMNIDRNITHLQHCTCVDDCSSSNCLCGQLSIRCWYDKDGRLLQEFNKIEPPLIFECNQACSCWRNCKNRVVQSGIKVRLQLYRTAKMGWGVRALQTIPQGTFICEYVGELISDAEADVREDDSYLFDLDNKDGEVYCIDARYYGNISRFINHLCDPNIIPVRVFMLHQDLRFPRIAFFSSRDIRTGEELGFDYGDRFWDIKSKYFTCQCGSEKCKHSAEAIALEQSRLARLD
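AlphaScreen detection with an anti-monomethyl H3K9 antibody quantified product after a 2 h room-temperature reaction containing 500 nM biotinylated H3K9 peptide, 20 µM SAM and 20 nM enzyme, which had been preincubated 15 min with compound.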
JMJD2A Tudor inh: qHTS Assay for Inhibitors of JMJD2A-Tudor Domain; Potency, µM (series often up to 114 µM), for the others: top-dose activity change, negative = inhibition, actives largely listed as inhibitors; Lysine-specific demethylase 4A (Homo sapiens), O75164; 4.4% of 390,000 active; AlphaScreen JMJD2A-Tudor / H3K4me3 peptide binding; also: potency is read from the fitted curve at half-maximal effect; % is scaled to controls: 0 for no effect and ±100 for the full control effect; nearly all actives have a fitted effect of over 50% in size
Numbers without * were called inactive; ? = inconclusive; . = no result shown; ! = not active in a repeat; [ ] = another dose, or the depositor's remark. This is a sample that favours compounds with a hit; in the whole collection about 10% have one here. Unless noted, calls follow the shape of the dose curve; as a rule, active = well fitted inhibition curve with a large enough effect; inconclusive = small, poorly fitted or top-dose-only effect; inactive = no such curve, though single readings can be large or run the other way.

SMILES	BAZ2B inh	HP1b binding inh	Six1-Eya2 inh	CtBP-E1A inh	G9a block	JMJD2A Tudor inh
CC(c1ccccc1)N1C(=O)/C(=C/c2ccncc2)SC1=S (stereo not given)	15.8µM*	?	-4.5	.	28.2µM*	15.8µM*
COc1cccc(C(=O)NCCNC(=O)c2ccccn2)c1	0.9%	28.6%	-1.2	2.1	7.2%	0.0%
CCOC(=O)C1CCN(CC(=O)Nc2cc(S(=O)(=O)N3CCOCC3)ccc2C)CC1	79.4µM*	70.8µM*	-18.9	-1.9	22.4µM*	3.98µM*
CCCN(CCC)CCCNC(=S)Nc1ccc2nc(N3CCCC3)cc(C)c2c1	5.0%	8.9%	-7.7	.	39.8µM*	?
Cc1cccc(NC(=O)C2CCCN(c3nc4ccccc4s3)C2)c1C (stereo not given)	1.4%	33.2%	.	.	1.7%[59 µM]	-2.5%
O=C(NCCNc1ccc([N+](=O)[O-])cc1)c1ccc(Cl)cc1	.	5.5%	-13.3	3.1	0.5%	-20.5%
O=c1c2cc(N3CCOCC3)ccc2[nH]c(=S)n1Cc1ccco1	?	-50.9%	-24.5	-12.6	7.08µM*	50.1µM*
COc1ccc(NC(=O)N(C2CCCCC2)C(C)c2ccco2)c(OC)c1 (stereo not given)	?	6.8%	-10.3	-9.7	44.7µM*	?
CCCN(C(=O)CCCSc1nc2ccccc2[nH]1)c1c(N)n(Cc2ccccc2)c(=O)[nH]c1=O	-0.8%	16.3%	17.0	-4.2	-26.4%	-6.2%
CCOc1ccc(S(=O)(=O)N2CCC(C(=O)NC3CC3)CC2)cc1Cl	1.2%	-2.0%	4.2	3.1	17.1%	-10.4%
COc1ccc(NC(=O)c2cc(=O)c3ccccc3o2)cc1Cl	-34.4%	26.2%	-7.4	7.7	56.2µM*	-22.1%
CN1CCc2nc3sc(C(=O)C45CC6CC(CC(C6)C4)C5)c(N)c3cc2C1	?	-77.0%	9.9	0.7	2.24µM*	-26.1%
C/C(CC(=O)NC1CCCCCC1)=N\NC(=O)c1cnccn1	-4.3%	12.3%	-18.1	-7.6	?	2.24µM*
Cc1ccc(NC(=O)C2CCCN(c3nc4ccccc4s3)C2)c(C)c1 (stereo not given)	-28.1%	35.7%	.	.	0.8%[59 µM]	-2.8%
CN(c1ccccc1)S(=O)(=O)c1ccc(Cl)c(C(=O)Nc2ccc(N3CCOCC3)cc2)c1	?	-3.6%	-14.6	-13.4	50.1µM*	?
Cc1ccc(NC2=CC(=O)C(=O)c3ccccc32)c(C)c1	?	17.5%	0.6	.	-1.7%[2.33 µM]	-14.2%
Cc1ccc(N(CC(=O)N2CCN(c3cccc(C)c3C)CC2)S(=O)(=O)c2c(C)nn(C)c2C)cc1	.	5.5%	.	.	?	?
O=C(CSCc1ccccc1Cl)Nc1ccc(C(=O)O)cc1	2.6%	28.6%	15.4	-2.9	11.1%[0.501 µM]	-8.8%
CN(Cc1cc([N+](=O)[O-])c2cccnc2c1O)C1CCCCC1	7.94µM*	.	.	.	11.1%[59 µM]	.
CCN(CC)c1ccc(/C=N/NC(=O)OC(C)(C)C)cc1	?	-0.5%	-3.0	-8.8	50.1µM*	-20.3%
Cc1cc(NC(=S)Nc2cccnc2)ccc1Br	-3.0%	20.5%	0.9	-2.0	39.8µM*	-20.5%
O=[N+]([O-])c1ccc(N2CCN(c3ccccc3F)CC2)c(S(=O)(=O)N2CCOCC2)c1	-9.5%	5.8%	-14.4	-11.3	20µM*	?
CC(C)(C)n1nnnc1C(c1ccccc1)N1CCN(c2c(Cl)cncc2Cl)CC1 (stereo not given)	.	.	0.4	-0.9	.	.
O=C(O)c1cc(NCc2c(F)cccc2Cl)ccc1N1CCOCC1	8.9%	9.1%	2.1	0.1	12.6µM*	-2.1%
Cc1ccc(NC(=O)Nc2ccccc2)cc1[N+](=O)[O-]	-28.3%	15.8%	-4.7	1.0	8.8%[59 µM]	-13.0%
SMILES	BAZ2B inh	HP1b binding inh	Six1-Eya2 inh	CtBP-E1A inh	G9a block	JMJD2A Tudor inh
CC(=O)C1=C(O)C(=O)N(c2cccc(C(=O)O)c2)C1c1ccc(F)cc1 (stereo not given)	?	17.6%	12.1	0.5	25.1µM*	?
COc1ccc(-c2ncccc2OC(=O)C23CC4CC(CC(C4)C2)C3)cc1	?	65.4%	5.5	2.3	25.1µM*	2.1%
Cc1cccc(OCC(=O)Nc2ccccc2N2CCCC2)c1C	-17.2%	-2.7%	-15.4	-29.8	7.0%[0.501 µM]	-30.3%
Cc1cc2nc(C)n(CCCNC(=O)Nc3cccc4ccccc34)c2cc1C	-11.3%	3.7%	1.3	-0.8	-27.2%	50.1µM*
Nc1ccccc1Sc1nc2ccccc2[nH]1	39.8µM*	?	-18.6	3.4	7.08µM*	28.2µM*
Nc1c(SCCC(=O)O)ccc2c1C(=O)c1ccccc1C2=O	39.8µM*	?	-67.0*	-14.6	35.5µM*	?
Cc1cccc2nc(-c3ccco3)c(Nc3ccc4c(c3)OCO4)n12	20µM*	?	-11.2	-25.6	35.5µM*	44.7µM*
CC(=O)N1CCOc2ccc(S(=O)(=O)NC[C@H]3O[C@@H](n4ccc(=O)[nH]c4=O)[C@H](O)[C@@H]3O)cc21	.	11.5%	5.7	4.0	.	-11.6%
COCCN(C(=O)CSc1nnc(-c2cccs2)n1N)c1c(N)n(Cc2ccccc2)c(=O)[nH]c1=O	-3.5%	49.8%	0.9	2.6	56.2µM*	-5.5%
O=C(CSc1nccc(=O)[nH]1)N1N=C2/C(=C/c3ccco3)CCCC2C1c1ccco1 (stereo not given)	.	?	-12.9	0.6	?	44.7µM*
Cc1ccc2nc(C(=O)N3CCc4c([nH]c5ccccc45)C3c3ccccn3)cn2c1 (stereo not given)	-1.5%	-21.3%	-10.3	-13.8	.	?
Cc1ccc(NC(=O)C2CCCN(S(=O)(=O)c3ccc4c(c3)oc(=O)n4C)C2)cc1Cl (stereo not given)	-4.5%	27.5%	.	.	1.3%[59 µM]	-11.9%
COc1ccc(Cn2cc(CN3CC(N4CCN(C5CCN(C)CC5)CC4)CS3(=O)=O)nn2)cc1 (stereo not given)	.	.	-2.7	3.1	.	.

Source: PubChem (National Center for Advancing Translational Sciences (NCATS))
